FLuc counter: counter-screen for miR-21 project: firefly luciferase inhibitors or activators | P08659 | purified FLuc, Km substrates, luminescence inhibition | Potency, µM (top dose mostly 57.5 µM), for the others: at the top dose activity change, negative = inhibition, actives largely listed as inhibitors | hit rate 6.9% among 360,000 | AID 588342;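 note: plate controls were vehicle for no effect and reference inhibitor for full effect; nearly all actives have a fitted effect of over 55% in size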
Target sequence (P08659 whole entry, looked up): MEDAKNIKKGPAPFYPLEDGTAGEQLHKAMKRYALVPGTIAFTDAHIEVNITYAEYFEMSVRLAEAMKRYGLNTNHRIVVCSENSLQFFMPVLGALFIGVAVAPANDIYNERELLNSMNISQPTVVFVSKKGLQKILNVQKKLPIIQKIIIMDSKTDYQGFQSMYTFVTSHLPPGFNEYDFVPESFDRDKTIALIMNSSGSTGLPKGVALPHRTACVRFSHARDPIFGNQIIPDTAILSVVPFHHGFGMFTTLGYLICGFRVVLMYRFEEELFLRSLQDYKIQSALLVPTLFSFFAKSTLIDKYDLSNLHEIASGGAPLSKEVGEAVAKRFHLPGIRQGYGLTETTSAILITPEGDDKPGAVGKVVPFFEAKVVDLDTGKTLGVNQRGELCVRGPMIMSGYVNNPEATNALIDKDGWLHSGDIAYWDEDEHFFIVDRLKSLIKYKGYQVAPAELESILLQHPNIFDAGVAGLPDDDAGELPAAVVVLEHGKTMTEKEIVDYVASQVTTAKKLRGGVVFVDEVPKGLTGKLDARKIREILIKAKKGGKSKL
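Biochemical qHTS of compounds, final roughly 60 µM downward over six points, against 10 nM purified firefly luciferase using Km concentrations of substrates (10 uM D-luciferin, 10 uM ATP) in Tris acetate pH 7.5 buffer; luminescence output.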
NPC1 prom act: NPC1 promoter activation; Huh7 NPC1 promoter luciferase reporter, 24 h; Potency, µM (doses to about 9.22 µM), inactives show at the top dose activation, actives largely listed as activators; hit rate 2.4% among 320,000; AID 485313; note: % of control where 0% means no effect; nearly all actives have a fitted effect of over 60% in size
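Luminescence read-out of NPC1 promoter-driven luciferase in stably transfected Huh7 cells; compounds delivered in DMSO and left 24 h at 37C, 5% CO2, qHTS titration format.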
Rab9 prom act: activates the Rab9 promoter; Huh7 Rab9 promoter-luciferase reporter, luminescence, 24 h; Potency, µM (highest dose often 9.22 µM), inactives show at the highest dose activation, negative = inhibition, usual class: activators; hit rate 2.8% among 320,000; note: % of control where 0% means no effect; nearly all actives have a fitted effect of over 60% in size
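Rab9 promoter-driven luciferase in stably transfected Huh7 cells; 1500 cells/well rested 2 h, exposed to compound in DMSO for 24 h at 37 °C, 5% CO2. Luminescence read 10 min after adding luciferase reagent at ambient temperature.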
SMN2 splice up: increases expression of the SMN2 splice variant; HEK293 SMN2-luciferase splicing reporter, luminescence, 30-36 h; Potency, µM (titrated, usually from 46.1 µM), for the others: at the top dose activity change, positive = activation, usual class: activators; hit rate 2.8% among 210,000; note: % of control where 0% means no effect; nearly all actives have a fitted effect of over 55% in size
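HEK293 cells carry an SMN2 minigene-luciferase reporter in which exon 7 inclusion puts luciferase in frame. Cells were seeded at 2000 cells/well, attached for 10-12 hours, then exposed to compounds for 30-36 hours at 37C before ONE-Glo luminescence.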
ELG1 genotoxic: genotoxicity induction in ELG1-luciferase HEK293T cells; HEK293T ELG1-luciferase reporter, luminescence, 16 h; Potency, µM (series often up to 46 µM), without a hit: top-dose activity change, positive = activation, most hits filed as activators; hit rate 1.3% among 330,000; AID 504466; note: % of control where 0% means no effect; nearly all actives have a fitted effect of over 60% in size
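Genotoxic stress is detected as increased luminescence from luciferase-tagged ELG1 in HEK293T cells, measured with ONE-Glo after a 16 hr treatment at 37 °C.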
uPA generation: inhibitors of cell surface uPA generation | AID 540303 | Potency, µM (series often up to 38.3 µM), for inactives: at the top dose activity change, negative = inhibition, actives largely listed as inhibitors | cell surface uPA generation assay, qHTS | hit rate 0.31% among 330,000; active = well fitted inhibition curve with a large enough effect; inconclusive = small, poorly fitted or top-dose-only effect; inactive = no such curve, though single readings can be large or run the other way; tested in mouse RAW 264.7 cells; note: % is set by controls: 0 for no effect and ±100 for the full control effect; nearly all actives have a fitted effect of over 55% in size
* hit, by the source's call; ? = inconclusive; . = no result shown; [ ] = remark or other dose. Hits are enriched below; roughly 7.3% of the tested compounds scored in any of these assays. Unless noted, calls come from the whole dose curve; as a rule, active = well fitted curve in the direction sought with a large enough effect; inconclusive = small, poorly fitted or top-dose-only effect, or another doubt; inactive = no such curve, though single readings can be large; an effect the other way counts as inactive or inconclusive. Potency is the fitted concentration of half-maximal effect.

SMILES | FLuc counter | NPC1 prom act | Rab9 prom act | SMN2 splice up | ELG1 genotoxic | uPA generation
CCC(=O)N1CCc2cc(CNS(=O)(=O)c3ccc(Cl)s3)ccc21 | -16% | . | . | . | . | .
Cc1ccc(N=c2oc3cc(O)ccc3cc2C(N)=O)cc1 | 19µM* | ? | 4.5µM* | . | -2% | -15%
CC(C)C(=O)Nc1cccc(-c2cn3ccccc3n2)c1 | 11µM* | 12% | 17% | -5%[1.84 µM] | 8% | 0%
CN(C)S(=O)(=O)c1ccc(C(=O)Nc2ccccc2C(=O)O)cc1 | 12µM* | 1% | 3% | 2% | -1% | -5%
CN(C)CCCN1C(=O)c2cccc3c(Br)ccc(c23)C1=O | -10% | -32% | -29% | 2% | ? | 7.9µM*
COc1ccc(-c2nnc(SC(C)C(=O)O)o2)cc1 (centres undefined) | 12µM* | . | . | -1% | . | .
COc1ccc(-c2nnc(SCc3ccccc3F)o2)cc1 | 1.5µM* | 1.3µM* | 1.4µM* | 11µM* | 1µM* | 3%
CC(C)C(=O)N1CCc2cc(-c3csc(N)n3)ccc21 | 13µM* | ? | 3.5µM* | 13µM* | 22% | -6%
Cc1ccc(Oc2ccc(C=O)cn2)cc1 | -1% | 0% | -7% | -21% | -7% | -4%
COC(=O)C1=C(O)/C(=C\c2sccc2C)N=C1C | ? | -1% | -3% | 1% | 1% | 1%
Cc1ccc(NC(=O)CSc2nc(N)c3cc4c(nc3n2)CCCC4)cc1 | 2.1µM* | 17% | 15% | 4% | 1% | ?
CCCCc1nn2c(=O)cc(COC(=O)c3ccccc3NC(=O)C3CCCCC3)nc2s1 | -6% | . | . | . | . | .
O=C(Nc1ccccc1)N1CCc2ccccc21 | 21µM* | 1.6µM* | 1µM* | 14µM* | 9.2µM* | -11%
COc1ccccc1-c1ccc(/C=C2\C=CC(=O)O2)o1 | 7.6µM* | -1% | -9% | . | 12% | -12%
CC(CN1CCCCC1)OC(=O)c1ccc2c(c1)OCCO2 (centres undefined) | ? | 23% | 22% | . | ? | 1%
CCc1ccccc1NC(=O)CN1CCN(C(=O)CN2C(=O)NC3(CCCC3)C2=O)CC1 | . | -2% | -4% | . | 0% | 1%
COC(=O)c1ccc(C)c(NC(=O)C(CCSC)NC(=O)c2cc(OC)c(OC)c(OC)c2)c1 (centres undefined) | -1% | 1% | 0% | . | -1% | -3%
COc1ccc(NC(=O)N2CC[C@@]3(CCCN(C(=O)c4ccc(OC)cc4)C3)C2)cc1 | . | . | . | -8% | . | .
CN(C)c1nc(NCc2ccccc2)nc(N/N=C/c2ccc3c(c2)OCO3)n1 | -12% | -6% | 0% | -16% | -2% | 1%
CC(C)n1c(/C=C/c2ccccc2)nc2ccccc21 | 2.4µM* | ? | ? | 11µM* | ? | -15%
c1cn2cc(-c3ccc4c(c3)OCO4)nc2s1 | 1.9µM* | 0.45µM* | 0.63µM* | 13µM* | ? | -10%
CCOC(=O)c1ccc(N/C=C2\CCCCC2=O)cc1 | 2.7µM* | 4µM* | 2.5µM* | ? | 2.3µM* | 1%
C(=N\Nc1ncnc2ccccc12)/c1ccccc1 | 3µM* | 29% | 2.8µM* | 16µM* | ? | -4%
COCCC1CCCCN1C(=O)c1ccc2nc(Cc3ccccc3F)oc2c1 (centres undefined) | 8.5µM* | 1.8µM* | 2.8µM* | . | 10µM* | 5%
O=C(/C=C/c1ccc(OC(F)F)cc1)OCC(=O)N1CCN(C(=O)c2ccco2)CC1 | -3% | 3% | -6% | -22% | 1% | -1%
SMILES | FLuc counter | NPC1 prom act | Rab9 prom act | SMN2 splice up | ELG1 genotoxic | uPA generation
c1ccc(CCCc2nc(-c3ccccn3)no2)cc1 | 17µM* | 2.8µM* | 2.2µM* | 20µM* | ? | -9%
COc1ccccc1N/N=C(\C#N)C(=N)N1CCOCC1 | -6% | 3% | 11% | ? | 0% | 2%
CC(=O)NCCNc1nc(-c2ccccc2C(F)(F)F)nc2ccccc12 | . | . | . | -4% | . | .
O=C(NNC(=O)c1ccc(Br)s1)c1csc(N2CCOCC2)n1 | -9% | -2% | -6% | . | 2% | 11%
Cc1cc(C(=O)N/N=C/c2cccc([N+](=O)[O-])c2)c(C)n1-c1ccccc1 | 0.95µM* | ? | ? | 10µM* | ? | -11%
CCOC(=O)CNC(=O)Nc1cc(C(=O)NCc2ccccc2OC)ccc1N1CCCC1 | 1% | . | . | . | . | .
O=C(Nc1ccc(F)cc1)c1csc(Cc2ccccc2)n1 | 5.4µM* | ? | ? | 1% | 6% | -8%
CC1=NN(c2ccccc2)C(=O)/C1=C/N(C)C | -17% | -3% | -1% | . | 0% | -1%
c1ccc(C2Nc3ccccc3-c3nc4ccccc4n32)cc1 (centres undefined) | 21µM* | 3% | 6% | 26% | ? | -2%
CCCCNC(=O)CCC(=O)Nc1ccc2nc(N3CCCCC3)cc(C)c2c1 | 15µM* | ? | ? | 7.1µM* | 9% | 0%
Cc1ccc(NC(=O)c2oc3c(c2C)-c2[nH]ncc2CC3)c(Cl)c1 | -11% | . | . | . | . | .
Cc1nc2sc(-c3ccccc3)cc2c(=O)n1/N=C/N(C)C | 19µM* | 2.5µM* | 2.8µM* | 11µM* | ? | -2%
CCOCCc1nnc(NC(=O)C(=O)c2cc(C)n(-c3ccc(C)cc3C)c2C)s1 | -2% | . | . | . | . | .
N#C/C(=N/Nc1ccc([N+](=O)[O-])cc1)C(=N)N1CCCCC1 | 9.5µM* | 1µM* | 0.56µM* | 3.2µM* | ? | 4%
CCc1cccc(NC(=O)CCc2c(C)nn(-c3ccc(N4CCOCC4)nn3)c2C)c1 | 17µM* | 13% | 8% | . | 3% | 2%
C/C(=N/NC(=O)c1ccoc1C)c1cccc(NC(=O)C(F)(F)F)c1 | ? | 15% | 28% | 18% | ? | -4%
NC(=O)c1ccsc1NC(=O)c1cc(=O)c2ccccc2o1 | 2.7µM* | ? | 1.8µM* | 10µM* | ? | 3%
CC(C)c1ccc(S(=O)(=O)c2nnn3c2nc(N2CCCCC2)c2sccc23)cc1 | -2% | . | . | . | . | .
COc1cccc(/C=N/NC(=O)c2cccs2)c1 | 5.4µM* | ? | 2.8µM* | . | 21µM* | -3%
COc1ccc(C)cc1Nc1nc(N)c2ccccc2n1 | ? | 4% | 0% | . | -3% | 3%
COc1ccc(-c2nc(N/N=C(\C)c3ccc(O)cc3)c3ccccc3n2)cc1 | 1.7µM* | -3% | 4% | . | -9% | ?
COc1ccc(OC)c(S(=O)(=O)N2CCCC(C(=O)NC3CC3)C2)c1 (centres undefined) | . | . | . | . | . | -1%
COc1ccc(N2CCN(Cc3nnc(-c4cccc(Br)c4)o3)CC2)cc1 | 3% | . | . | 13% | . | .
COC(=O)C1=C(C)NC(=O)/C1=C\c1cc(C)n(-c2cc(C)cc(C)c2)c1C | -13% | 1% | -1% | -14% | -4% | 1%

Source: PubChem (National Center for Advancing Translational Sciences (NCATS))
